# Measurements published in PubChem BioAssay AID1745845 (National Center for Advancing Translational Sciences (NCATS), 2022).
# The campaign covered roughly 360,000 compounds. About 2,600 (0.72%) were called active. Not shown: some 5% with an inconclusive outcome. The sample holds actives, similar compounds and a random draw of the others, so the mix is not that of the screen. A number with no mark means an inactive call. The call rests on the fitted dose curve; in most records, active means well fitted inhibition curve with a large enough effect; inconclusive means small, poorly fitted or top-dose-only effect; inactive means no such curve, though single readings can be large or run the other way.
# Experiment: Primary qHTS for Inhibitors of ATXN expression; further: nearly all actives have a fitted effect of over 55% in size
# Details: HEK-293 ATXN2-luciferase reporter, luminescence, 24 h; series mostly up to 57 µM; activity change, negative = inhibition: at the top concentration
# Source text: University of Utah School of Medicine, Salt Lake City, Utah
# Spinocerebellar ataxia type 2 (SCA2) is a multisystem neurodegenerative disease caused by a dominantly acting mutation leading to expansion of a polyQ domain in the ataxin-2 protein (ATXN2). SCA2 patients develop progressive ataxia and later lose function in other neuronal systems. Prominent parkinsonian signs develop in some patients. Like many neurodegenerative disorders, no symptomatic or disease-modifying treatments are known.
# The primary objective of the proposed research is to identify compounds inhibiting ATXN2 expression and to test them for efficacy in SCA2 mouse models. We have developed a cell-based assay paired with an in vivo mouse model using identical luciferase expression constructs. This approach takes advantage of an ATXN2-luciferase transgene, with the luciferase gene flanked by the upstream and downstream portions of the ATXN2 gene. Here we describe a 5-7 dose quantitative high thoroughput screen (qHTS) for compounds lowering ATXN2 expression. We screened the NIH Molecular Libraries Small Molecule Repository (MLSMR) and NCGC's mechanistically annotated (MIPE) and drug repurposing (NPC) collections of compounds for lowering expression of an ATXN2-luciferase reporter in HEK-293 cells. The assay is a multiplexed cell viability assay to ensure target reduction in the absence of cytotoxicity. Secondary qHTS assays included a CMV-luciferase reporter expressed in HEK-293 cells as well as a biochemical assay using recombinant luciferase to detect inhibitors of the reporter enzyme. Compounds that inhibit ATXN2 expression but is not cytotoxic were selected for confirmatory and secondary screens.
# PROTOCOL TABLE (as described by Inglese J, Shamu CE and Guy RK. 2007)
# SEQUENCE No. (e.g., 1, 2, 3, etc.); […] (e.g., Cells, Incubation, Reagent, etc.); VALUE; DESCRIPTION.
# 1; Cells; 4 uL; white, solid bottom, 1536-well Greiner assay plate.
# 2; Incubation; 2 hr; 37 degree C in 5% humidified CO2.
# 3; Compounds; 23 nL; Kalypsis pintool (Wako USA) equipped with a 1536-well pin head.
# 4; Incubation; 24 hr; 37 degree C in 5% humidified CO2.
# 5; Reagent; 1 uL; Gly-Phe-7-Amino-4-trifluoromethylcoumarin.
# 6; Incubation; 30 min; 37 degree C in 5% humidified CO2.
# 7; Detection; Fluorescence; ViewLux plate reader (PerkinElmer).
# 8; Reagent; 3 uL; SteadyGlo luciferase solution (Promega).
# 9; Incubation; 5 min; room temperature.
# 10; Detection; Luminescence; ViewLux plate reader (PerkinElmer).
# NOTES (numbers refer to Sequence numbers above)
# 1. S2 cells expressing ATXN2-luciferase reporter were suspended in phenol-red free DMEM and dispensed in assay plates using a Multidrop Combi dispenser (Thermo Fisher Scientific).
# 2. Assay plates were incubated. Evaporation was prevented by covering assay plates with metal lids containing holes to allow gas diffusion.
# 3. Compounds were added in a dose response manner with the final concentrations of 57, 11.4, 2.28, 0.46, 0.091, 0.018, 0.0037 uM. Vehicle-only plates, with DMSO being pin-transferred to columns 5-48, were inserted uniformly at the beginning and the end of each library to monitor and record any shifts in assay performance.
# 5. 125 uM Gly-Phe-7-Amino-4-trifluoromethylcoumarin (MP Biomedicals) working concentration was used at a final concentration of 25 uM.
# 7. To assess cell viability; the assay plates were read using the ViewLux high-throughput CCD imager (PerkinElmer), wherein single end-point fluorescence measurement was acquired (excitation 405/10; emission 540/25 nm).
# 8. Detection reagent SteadyGlo Luciferase (Promega) was added to the assay plate.
# 10. Luminescence is then measured on the ViewLux imager equipped with a clear emission filter using a 2 sec exposure. All screening operations were performed on a fully integrated robotic system (Kalypsys) containing one RX-130 and two RX-90 anthropomorphic robotic arms (Staubli).
# […]
# On the % scale 0 is the no-effect control and ±100 the full control effect; potency means the concentration at half of the fitted maximal effect.
SMILES,"activity change, negative = inhibition",Potency
CC(=Cc1csc(C)n1)[C@@H]1C[C@H]2O[C@]2(C)CCC[C@H](C)[C@@H](O)[C@@H](C)C(=O)C(C)(C)[C@@H](O)CC(=O)O1,-17.3%,–
CO[C@]12CC[C@@]3(C[C@@H]1[C@](C)(O)C(C)(C)C)[C@@H]1Cc4ccc(O)c5c4[C@@]3(CCN1CC1CC1)[C@H]2O5,–,35.5 µM (active)
CCOC(=O)[C@]12Cc3cc(OC)ccc3[C@H]1N(C(C)C)C(=O)c1ccccc12,–,17.8 µM (active)
O=C(NC1CCCCC1)N1Cc2cc(N3CCCCC3)ccc2-n2nncc2C1,2.55%,–
CC(=O)NC(=O)NC(C)Cc1ccccc1 (stereo not given),2.01%,–
COc1cccc(C(c2nnnn2-c2ccc3c(c2)OCCO3)N2CCC3(CC2)C(=O)NCN3c2ccccc2)c1OC (stereo not given),-36.2%,–
O=C(N/N=C/c1ccc([N+](=O)[O-])o1)c1cc([N+](=O)[O-])cc([N+](=O)[O-])c1O,4.24%,–
O=c1[nH]c2ccccc2n1C1CCN(C(c2ccnc3ccccc23)c2nnnn2Cc2ccccc2)CC1 (stereo not given),0%,–
Cc1cccc(Cn2cccc(C(=O)Nc3ccc4c(c3)OCCO4)c2=O)c1,-24.9%,–
COC(=O)CN(CCCl)P1(=O)OCCCN1CCCl (stereo not given),3.04%,–
CC(Cc1ccccc1)NC=O (stereo not given),7.92%,–
O=C(O)COc1ccccc1/C=C1\C(=O)NC(=O)N(CCC2=CCCCC2)C1=O,6.1%,–
O=S(=O)(O)C(F)(F)C(F)(F)C(F)(F)C(F)(F)F,3.26% [at 116 µM],–
CNC(=S)N/N=C1\C2CN3CCN(C2)CC1(c1ccccc1)C3,1.34%,–
O=C1NC(=O)N(c2ccc(F)cc2)C(=O)/C1=C/c1ccc2c(c1)CCCN2Cc1ccccc1,-11.9%,–
C[C@]12CC[C@H](O)C[C@H]1CC[C@@H]1C2CC[C@]2(C)[C@@H](C3=CC(=O)OC3)[C@@H](O)C[C@]12O (stereo not given in full),–,2 µM (active)
CSCCC(c1nnnn1C(C)(C)C)N1CCC(n2c(=O)[nH]c3ccccc32)CC1 (stereo not given),-18.6%,–
Oc1ccc2c3c1OC1[C@H](O)CC[C@@]4(O)[C@@H](C2)N(CC2CC2)CC[C@]314 (stereo not given in full),–,inactive
CCCCC1C(=O)NC(=O)N(C2CCCCC2)C1=O (stereo not given),10.8%,–
CCOC(=O)[C@]12Cc3ccccc3[C@H]1N(C1CCCCC1)C(=O)c1cc(OC)ccc12,–,7.94 µM (active)

SMILES,"activity change, negative = inhibition",Potency
NCCc1ccc(S(=O)(=O)F)cc1,1.91%,–
CC(C)=C[C@@H]1[C@@H](C(=O)OCc2coc(Cc3ccccc3)c2)C1(C)C,-1.03%,–
COC1C(O)C(C)OC(OC2CCC3(C=O)C(CCC4C3CCC3(C)C(C5=CC(=O)OC5)CCC43O)C2)C1O (stereo not given),-78.8%,–
CC[N+]1(CCOC(=O)C(O)(c2ccccc2)c2ccccc2)CCCCC1,25.5%,–
S=C(NCCc1ccccc1)N1Cc2cc(N3CCOCC3)ccc2-n2nncc2C1,-12.2%,–
O=C(NCC1=C(c2ccc3ccccc3c2)C[C@@H]2CC[C@H]1N2Cc1ccco1)c1cccs1,-20.2%,–
O=C1NC(=O)N(CCc2ccc(F)cc2)C(=O)/C1=C/C=C/c1ccccc1,–,10 µM (active)
C[C@]12CCC3C(CC[C@H]4C[C@@H](O)CC[C@]34C)C1CC[C@@H]2O (stereo not given in full),-11.2%,–
CC(Cc1ccccc1)NCCC(c1ccccc1)c1ccccc1 (stereo not given),–,28.2 µM (active)
COc1cc(C(=O)N2Cc3ccc(Br)cc3-n3nncc3C2)cc(OC)c1OC,7.09%,–
Cc1ncsc1CCCl,11.9%,–
CC1=C(C(=O)O)N2C(=O)[C@@H](N)[C@H]2SC1,1.93% [at 25.6 µM],–
CCC(C)(O)C(=O)OC1C(=O)OC2CC3C(C)=CC(=O)C(O)C3(C)C3C4(O)OCC23C1C(C)C4O (stereo not given),–,0.168 µM (active)
CCCn1c(C(=O)c2ccccc2OC)nc2ccccc21,1.9%,–
O=P(OC1=CCCCC1)(c1ccccc1)c1ccccc1,-7.03%,–
CC1N=C(N)OC1c1ccccc1 (stereo not given),7.78% [at 116 µM],–
COC(=O)C1=C(c2ccc(OCc3ccccc3)cc2)C[C@@H]2CC[C@H]1N2C(=O)NCc1ccc(Cl)cc1,-22.2%,–
O=c1[nH]c2ccccc2n1C1CCN(C(c2ccccc2)c2nnnn2Cc2ccccc2)CC1 (stereo not given),–,25.1 µM (active)
COC(=O)C1=C(c2ccc(OCc3ccccc3)cc2)C[C@@H]2CC[C@H]1N2C(=O)NCc1cccc(F)c1,-10.1%,–
CCCOC(=O)c1cncn1C(C)c1ccccc1 (stereo not given),9.45%,–
